Unmarked numbers belong to inactive results.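 Rule for the calls: active = viability at or below 21.59%, 3 SD under the median of tested compounds; inactive = the rest.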

Results on 17 compounds are retold here after PubChem BioAssay AID999 (SRMLSC, 2007).

The nature of this assay: viability loss in PTEN-deleted cells – cell-based, validation, diverse DP compound set (AID 999).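 Note: 100% = median luminescence of untreated cell control wells and 0% = no signal.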 The note with it: HCT116 PTEN-null viability, CellTiter-Glo, 60 h; at 10 µM; hits give low values.
One may read the viability as a read-out of living cells in per cent, often relative to untreated cells. As to `NCC(=O)N[C@@H](CCCN=C(N)N)C(=O)NCC(=O)N[C@@H](CC(=O)O)C(=O)N[C@@H](CC(N)=O)C(=O)N1CC[C@@H](C(=O)O)C1`, the viability was 98%. As for `Cn1c(=O)c2[nH]cnc2n(C)c1=O`, the figure is 97.1%; as for `C=CCc1ccc(O)c(-c2cc(CC=C)ccc2O)c1`, 98.7%.

As to `Cc1c2oc3c(C)ccc(C(=O)N[C@@H]4C(=O)N[C@H](C(C)C)C(=O)N5CCC[C@H]5C(=O)N(C)CC(=O)N(C)[C@@H](C(C)C)C(=O)O[C@@H]4C)c3nc-2c(C(=O)N[C@@H]2C(=O)N[C@H](C(C)C)C(=O)N3CCC[C@H]3C(=O)N(C)CC(=O)N(C)[C@@H](C(C)C)C(=O)O[C@@H]2C)c(N)c1=O`, the viability is 43.2%. As for `C/C(=C\CNc1ncnc2c1ncn2[C@@H]1O[C@H](CO)[C@@H](O)[C@H]1O)CO`, the figure is 91.5%. As for `O=C1CCC(N2C(=O)c3ccccc3C2=O)C(=O)N1` (configuration not stated), the figure is 96.8%; as for `Clc1ccc2ncnc(NCc3ccc4c(c3)OCO4)c2c1`, 83.1%. Turning to `CC1=C(/C=C/C(C)=C/C=C/C(C)=C/C(=O)O)C(C)(C)CCC1`, the viability was 93.7%. The value for `COc1ccc(CCN(C)CCCC(C#N)(c2ccc(OC)c(OC)c2)C(C)C)cc1OC` (configuration not stated) was 85.1%; that for `CCOC(=O)c1ncn2c1CN(C)C(=O)c1cc(F)ccc1-2` was 95.3%; that for `OCCN(CCO)c1nc(N2CCCCC2)c2nc(N(CCO)CCO)nc(N3CCCCC3)c2n1` was 96.3%.

Turning to `CN1C2CCC1CC(OC(=O)C(CO)c1ccccc1)C2` (configuration not stated), the viability is 94.2%. `O=C(O)c1cc([N+](=O)[O-])ccc1NCCCc1ccccc1`: the viability was 94.2%. As for `COc1ccc2cc1Oc1ccc(cc1)C[C@H]1c3c(cc4c(c3Oc3cc5c(cc3OC)CCN(C)[C@@H]5C2)OCO4)CCN1C`, the figure is 37.8%.

As for `CCn1cc(C(=O)O)c(=O)c2ccc(C)nc21`, the viability is 98.4%. The value for `O=c1[nH]cc(F)c(=O)[nH]1` was 58.9%; that for `CCCCCCCCCCCCCCCC(=O)OCC(O)C1OC(=O)C(O)=C1O` (configuration not stated) was 101%.
